Hsp90 Hop PPI – changes Hsp90-Hop TPR2A binding signal, up or down; AlphaScreen TPR2A-His6 binding biotin-Hsp90 C-terminal peptide; Potency, µM (highest dose often 57 µM), inactives show top-dose activity change, negative = inhibition; 71,000 tested, 0.44% active; AID 595; active means well fitted curve in either direction with a large enough effect; inconclusive means small, poorly fitted or top-dose-only effect, or another doubt; further: potency means the concentration at half of the fitted maximal effect; on the % scale 0 is the no-effect control and ±100 the full control effect
ALOX15 inhib – blocks human 15-lipoxygenase activity | P16050 | purified 15hLO-1, xylenol orange hydroperoxide absorbance | Potency, µM (titrated, usually from 57.1 µM), for the others: at the top dose activity change, negative = inhibition, hits mostly inhibitors | 74,000 tested, 1.4% active | AID 887; further: potency means the concentration at half of the fitted maximal effect; on the % scale 0 is the no-effect control and ±100 the full control effect; nearly all actives have a fitted effect of over 55% in size
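Compounds were preincubated 15 min at room temperature with 40 nM purified human enzyme (25 mM Hepes pH 7.5, 0.01% Triton X-100); 50 uM arachidonic acid reacted 6 min. Fe-xylenol orange detection, 30 min, absorbance ratio 573/405 nm.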
Tau fil binding – binders of human tau filaments. recombinant tau filaments, thioflavin S fluorescence, 15 h; filaments grown with octadecylsulfate alongside compound. Potency, µM (titrated, usually from 57.1 µM), for the others: at the highest dose activity change, negative = inhibition. 71,000 tested, 2% active. AID 596;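 further: potency means the concentration at half of the fitted maximal effect; on the % scale 0 is the no-effect control and ±100 the full control effect; actives lower thioflavin S fluorescence by blocking filaments or displacing dye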
Target sequence (P10636 whole entry, looked up): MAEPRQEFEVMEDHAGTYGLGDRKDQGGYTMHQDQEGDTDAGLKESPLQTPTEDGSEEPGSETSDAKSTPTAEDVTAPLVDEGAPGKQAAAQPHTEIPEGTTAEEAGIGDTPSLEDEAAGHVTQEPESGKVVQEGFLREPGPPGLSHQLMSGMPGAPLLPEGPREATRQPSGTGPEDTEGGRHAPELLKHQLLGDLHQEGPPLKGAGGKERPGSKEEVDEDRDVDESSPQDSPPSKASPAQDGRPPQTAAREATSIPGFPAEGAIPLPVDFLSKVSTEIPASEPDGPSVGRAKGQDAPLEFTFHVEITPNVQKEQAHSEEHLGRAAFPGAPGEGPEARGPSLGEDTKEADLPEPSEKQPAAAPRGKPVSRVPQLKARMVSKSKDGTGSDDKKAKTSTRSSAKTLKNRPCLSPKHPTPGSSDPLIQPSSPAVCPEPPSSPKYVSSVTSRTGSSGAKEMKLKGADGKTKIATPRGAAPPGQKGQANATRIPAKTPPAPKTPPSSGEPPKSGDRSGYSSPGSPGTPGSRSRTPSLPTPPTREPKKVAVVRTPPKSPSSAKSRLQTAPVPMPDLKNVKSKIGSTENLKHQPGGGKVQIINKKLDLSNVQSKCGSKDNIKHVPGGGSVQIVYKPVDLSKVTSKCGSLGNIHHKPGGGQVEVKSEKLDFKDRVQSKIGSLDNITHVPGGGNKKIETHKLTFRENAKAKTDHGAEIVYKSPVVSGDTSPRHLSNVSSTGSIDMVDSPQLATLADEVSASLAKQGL
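His-tagged recombinant human tau (exons 2, 3, 10; 1 uM final) fibrillized with 30 uM sodium octadecylsulfate, 15 h at 37 C, in pH 7.4 HEPES buffer with 10 uM thioflavine S and 5 mM DTT. Reduced ThS fluorescence (450/510 nm) marks activity.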
DNA Pol III inh – blocks replication by bacterial DNA polymerase III holoenzyme; reconstituted DNA polymerase III holoenzyme replication, biochemical; Potency, µM (doses to about 57.1 µM), for the others: at the top dose activity change, negative = inhibition; 71,000 tested, 0.25% active; AID 603; further: potency means the concentration at half of the fitted maximal effect; on the % scale 0 is the no-effect control and ±100 the full control effect
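Reconstituted *E. coli* holoenzyme (0.35 nM Pol III, 1 nM beta, 154 nM SSB, 2 nM primase) was preincubated with compound for 15 min at RT. Synthesis on 1.4 nM ssM13Gori ran 35 min, then was stopped with PicoGreen/EDTA and read as dsDNA fluorescence.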
YjeE inh – YjeE (TsaE) inhibition, E. coli; P0AF67; purified YjeE enzyme, qHTS inhibition assay; Potency, µM; 71,000 tested, 0.05% active
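Purified YjeE (10 uM) with BODIPY Texas Red-labeled ADP probe (2 uM); compounds pin-transferred, 15 min at room temperature. Binding inhibition read as decreased fluorescence polarization; ADP titration as control.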
* = called active by the depositor; i = inactive; ? = inconclusive; / = no result shown; [ ] = another dose, or the depositor's remark. Most compounds without a hit are left out; they make up all but 3.3% or so of the library. Unless noted, the call rests on the fitted dose curve; in most records, active means well fitted curve in the direction sought with a large enough effect; inconclusive means small, poorly fitted or top-dose-only effect, or another doubt; inactive means no such curve, though single readings can be large; an effect the other way counts as inactive or inconclusive.

SMILES	Hsp90 Hop PPI	ALOX15 inhib	Tau fil binding	DNA Pol III inh	YjeE inh
C=C(C)C(O)C(CC/C=C(\C)C(=O)OCC)OC (stereo not drawn)	/	2%[11.4 µM]	/	/	/
NS(=O)(=O)c1ccc(N=Nc2ccc[nH]c2=O)cc1	-4%[11 µM]	3.2µM*	0%[11.4 µM]	-1%[11.4 µM]	i
CCOc1ccc(S(=O)(=O)N2CCc3ccccc3C2)cc1	19%	-10%	2%	3%	i
Cn1nc(C(=O)Nc2sccc2C(N)=O)ccc1=O	0%	1%	25µM*	-11%	i
O=C(Nc1cccc2cccc(NC(=O)c3ccco3)c12)c1ccco1	-16%	-14%	13µM*	-4%	i
CC(CN(C)C)NC(=O)c1ccc(-n2c(=O)c(=O)[nH]c3ccccc32)cc1 (stereo not drawn)	/	0%	/	/	/
CCc1ccc2oc(-c3cc(N=Cc4cccc(OC)c4O)ccc3O)nc2c1	-7%	-9%	13µM*	-3%	i
CC(=O)OC[C@@H]1O[C@H](C/C=N\O[C@@H](C)c2cn([C@H]3COC[C@H]3O)nn2)C=C[C@@H]1OC(C)=O	/	8%[11.4 µM]	/	/	/
CCOCCCn1c(C)nc2c(c1=O)c1nc3ccccc3nc1n2CCC1=CCCCC1	0%	25µM*	1.6µM*	-11%	i
Cc1cccc2cc(CN(CCCO)C(=O)Nc3ccc(Cl)cc3)c(=O)[nH]c12	-3%	-22%	27%	0%	i
O=C1O/C(=C\Br)CC[C@@H]1c1cccc2ccccc12	-11%	?	3%	0%	i
CC1(C)CCC(NC(=O)[C@H](N)CCC(=O)O)CC1	5%	4%	-7%	2%	i
CCOC(=O)N1CCN(C(=O)Nc2ccc3nc(C)c(C)nc3c2)CC1	-4%	-5%	?	-10%	i
O=C(O)[C@@H]1CCN(Cc2oc(CO)cc(=O)c2O)C1	0%[11 µM]	14%[11.4 µM]	8%[11.4 µM]	-4%[11.4 µM]	i
O=C(CCN1CCOCC1)Nc1ccc2c(c1)CCC2	-4%	25µM*	-9%	3%	i
COc1cccc(Nc2ncc3ncc(=O)n(CCC#N)c3n2)c1	-3%	2%	-7%	-1%	i
Cc1cc(C(=O)O)ccc1-n1c(C)ccc1C	-6%	?	-6%	?	i
Nc1ccn([C@H]2O[C@@H](COP(=O)(O)O)[C@@H](O)[C@H]2O)c(=O)n1	-4%[11 µM]	-2%[11.4 µM]	-2%[11.4 µM]	-10%[11.4 µM]	i
Oc1c(Br)cc(Br)c2cccnc12	/	12%	/	/	/
O=C(c1cc(-c2ccncc2)nc2ccc(Br)cc12)N1CCN(c2ccccn2)CC1	-13%	-8%	32µM*	11%	i
COc1ccc(Nc2cc(C(=O)NCCCN3CCN(C)CC3)c3ccccc3n2)c(OC)c1	-8%	-16%	13µM*	-4%	i
C[C@@H](c1ccccc1)N1C(=O)[C@H]2[C@H]3[C@H](O)[C@H](O)C/C(=N/OCc4ccccc4)[C@@H]3CC[C@@H]2C1=O	/	12%[11.4 µM]	/	/	/
COc1cccc2c(=O)n(CC(=O)N3CCCc4ccccc43)ccc12	-10%	-6%	13µM*	0%	i
CN(C)c1ncc2nc(CCc3ccccc3)c(=O)n(Cc3cccs3)c2n1	25µM*	?	46%	-2%	i
O=C(Nc1ccc(N2CCCC2)c(Cl)c1)c1ccc(Br)o1	?	-18%[11.4 µM]	4µM*	0%[11.4 µM]	i
SMILES	Hsp90 Hop PPI	ALOX15 inhib	Tau fil binding	DNA Pol III inh	YjeE inh
N[C@H](Cc1ccc(F)cc1)C(=O)O	-6%	-1%	-6%	2%	i
CON(C)C(=O)c1nnc2c(n1)[nH]c1ccccc12	/	5%[11.4 µM]	/	/	/
CC(=O)N1CCCc2cc(S(=O)(=O)CCC(=O)N3CCN(c4cccc(C)c4)C(C)C3)ccc21 (stereo not drawn)	-4%	0%	8%	16µM*	i
COc1ccccc1N1CCN(C[C@@H](O)COc2cccc3ccccc23)CC1	-11%	?	?	-3%	i
CCCCC(=O)N(C)C	-1%	1%	2%	-2%	i
Cc1ccc(-c2csc3nnc(SCC(=O)Nc4cccc(C)n4)n23)cc1	-18%	14%	20µM*	0%	i
O=c1cc(-c2ccc(O)c(O)c2)oc2ccccc12	/	1.6µM*	/	/	/
CC(C)(C)c1onc(OCP(=O)(O)O)c1C[C@@H](N)C(=O)O	1%	-3%	1%	-6%	i
Cc1ccccc1-c1cc(-c2ccccc2O)n[nH]1	4%	16µM*	?	4%	i
C=CC(=O)OCCCCCCOC(=O)C=C	-1%	-1%	-14%	-10%	i
COc1ccccc1-c1cncnc1NCCNC(C)=O	-13%	10µM*	-16%	-4%	i
Cc1ccc(-n2nnnc2SCC(N)=O)c(C)c1	-5%	2%	3%	-1%	i
C1=C(c2ccccc2)CCN(c2ncnc3nc[nH]c23)C1	-2%	25µM*	-5%	-5%	i
CCOC(=O)C1CCCN(c2ccc(NC(=O)c3snc4c(=O)[nH]cnc34)cc2)C1 (stereo not drawn)	-20%	11%	16µM*	-10%	i
C/C(CCN1CCCc2nc(C)c(C)cc21)=N\O[C@@H](C)c1cn([C@H](CO)Cc2ccccc2)nn1	/	7%[11.4 µM]	/	/	/
Fc1ccc(Nc2ccnc(-c3ccc4c(c3)OCO4)n2)cc1	3%	?	33%	-6%	i
Nc1ncnc2oc(-c3ccco3)c(-c3ccco3)c12	-14%	2.5µM*	8%	10µM*	100µM*
c1csc(CNc2ccnc(-c3ccoc3)n2)c1	?	20µM*	-5%	-9%	i
CCCn1c(=N)c(C(=O)NCc2ccc3c(c2)OCO3)cc2c(=O)n3cccc(C)c3nc21	-2%	-13%	1.6µM*	-20%	i
COc1ccccc1N1CCN(c2nc3ccccc3nc2C(C#N)C(=O)OC(C)C)CC1 (stereo not drawn)	?	-8%	7.9µM*	-4%	i
COCC#Cc1ccc(C2C(C)CCC3C(=O)N4C(CCC(C)C4c4ccc(C#CCOC)cc4)C(=O)N32)cc1 (stereo not drawn)	/	3%[11.4 µM]	/	/	/
CN(Cc1ccco1)c1nc(-c2ccccc2C(F)(F)F)nc2ccccc12	11%	16µM*	0%	0%	i
COCOc1ccc(Br)cc1C(=O)[C@H]1O[C@H]1c1cccc(OC)c1	/	15%[11.4 µM]	/	/	/
CCCCCNC(=O)C(C#N)c1nc2ccccc2nc1N1CCCC1 (stereo not drawn)	0%	12%	-15%	-13%	i
COC(=O)N1[C@H](C)C=C[C@]1(Cc1ccccc1)C(=O)NCc1ccc(N(C)C)cc1	-11%	20µM*	-18%	0%	i
Cc1ccc(C(=O)CSC2=C(C#N)C(c3ccco3)C3=C(CC(C)(C)CC3=O)N2)cc1 (stereo not drawn)	-5%	-10%	-14%	0%	i
COc1ccccc1CNC(=O)Nc1cccs1	/	13µM*	/	/	/
